Experimental data reported in PubChem BioAssay (NCI).
About 83,000 compounds went through this panel and 20% of them were active in at least one assay; those are over-represented in the sample as a whole.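 Note: values are percent growth. 100 is the growth of untreated cells, values between 100 and 0 indicate rising inhibition; between -100 and 0 indicates cell death.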 Calls of active or inactive are those of the source. The calls were made as follows: active = growth percent below 10; inactive = the rest.

Assays:
Assay in all cases: NCI-60 one-dose screen, 48 h (100 = growth as untreated, 0 = no growth, -100 = all killed)
Conditions in all cases: 10 µM unless noted
[1] = system: SR leukemia
[2] = system: RPMI-8226 leukemia
[3] = system: OVCAR-8 ovarian
[4] = system: OVCAR-5 ovarian
[5] = system: OVCAR-4 ovarian
[6] = system: SK-OV-3 ovarian
[7] = system: IGROV1 ovarian
[8] = system: OVCAR-3 ovarian
[9] = system: HS 578T breast
[10] = system: NCI/ADR-RES ovarian

Measured: growth

Cc1ccc(C(=O)Nc2cc(-n3cnc(F)c3)cc(C(F)(F)F)c2)cc1C#Cc1cnc2cccnn12
inactive: [1] 18.6% | [2] 33.1% | [3] 66.8% | [4] 68.3% | [5] 77.4% | [6] 114% | [7] 71.5% | [8] 119% | [9] 35.8% | [10] 57.2%

O=C1CCC(N2C(=O)c3cccc(NCCOCCOCCOCCC(=O)NCCCC(=O)NC(c4ccc5c(c4)OCO5)c4cc(Cl)c5cccnc5c4O)c3C2=O)C(=O)C1 (stereo not given)
active: [1] 5.36%
inactive: [2] 16.1% | [3] 32.7% | [4] 63.8% | [5] 60.2% | [6] 51.1% | [7] 15.8% | [8] 10.9% | [9] 64.6% | [10] 92.4%

O=C(CSc1nnc(-c2ccc(-c3nc4ccccc4[nH]3)cc2)o1)Nc1ccccc1
inactive: [1] 34.1% | [2] 56.5% | [3] 31.5% | [4] 86% | [5] 94% | [6] 84.7% | [7] 85% | [8] 92.2% | [9] 70.9% | [10] 76.3%

COc1ccc2oc(=O)c(-c3csc(N/N=C(\C)c4cc(OC)c(OC)c(OC)c4)n3)cc2c1
inactive: [1] 70.4% | [2] 72.9% | [3] 86.2% | [4] 109% | [5] 86.5% | [6] 172% | [7] 91.2% | [8] 110% | [9] 110% | [10] 77.9%

Cc1ccccc1NC(=O)c1cccc(NC(=O)CCl)c1
inactive: [1] 16.4% | [2] 26% | [3] 46.3% | [4] 70.4% | [5] 73.7% | [6] 81.3% | [7] 29.5% | [8] 49% | [9] 78% | [10] 38.9%

COc1ccc(SC2c3cc(OC)ccc3Oc3nc(N)c(C#N)c(N)c32)cc1 (stereo not given)
inactive: [1] 29.5% | [2] 56.3% | [3] 87% | [4] 123% | [5] 105% | [6] 113% | [7] 21.9% | [8] 98.4% | [9] 81% | [10] 91.1%

COc1ccc2[nH]cc(-c3cc4nc(-c5cn(C)c6ncccc56)cc(N)n4n3)c2c1
inactive: [6] 103%
active: [1] -9.65% | [2] -33.4% | [3] -40.6% | [4] -17.6% | [5] -26.4% | [7] -62.5% | [8] -57.6% | [9] -10.3% | [10] -15.6%

Cc1ccc(C2CC(c3ccc(NC(=O)Nc4ccccc4)cc3)=NN2c2ccc(S(C)(=O)=O)cc2)cc1 (stereo not given)
inactive: [1] 15.5% | [5] 17.6% | [6] 26.8% | [9] 21.3%
active: [2] -0.47% | [3] 7.91% | [4] -51.3% | [7] -28.1% | [8] -2.63% | [10] -35.3%

O=C(Cn1c(/C=C/c2ccc([N+](=O)[O-])cc2)nc2ccccc2c1=O)Nc1ccccc1
inactive: [1] 88.1% | [2] 93.8% | [3] 65.8% | [4] 80% | [5] 56.8% | [6] 71.9% | [7] 74.6% | [8] 81.4% | [9] 54.2% | [10] 54%

COc1c(B(O)O)cccc1-c1nc2ccc3cn[nH]c3c2c2c1CCCC2
inactive: [1] 71.8% | [2] 45.8% | [3] 48.4% | [4] 76.1% | [5] 77.3% | [6] 25.3% | [7] 57.9% | [8] 57% | [10] 65.2%
active: [9] -17.9%

Cc1ccc(S(=O)(=O)N(CCn2ccnc2[N+](=O)[O-])CCn2ccnc2[N+](=O)[O-])cc1
inactive: [1] 94.2% | [2] 102% | [3] 101% | [4] 103% | [5] 107% | [6] 109% | [7] 109% | [8] 124% | [9] 103% | [10] 104%

N/C(=N\c1nc2ccccc2s1)NC(=O)Nc1ccccc1F
active: [6] -1.47% | [8] 7.03% | [9] 7.56% | [10] -14.8%
inactive: [1] 20.8% | [2] 15.8% | [3] 10.6% | [4] 31.4% | [5] 49.6% | [7] 37.5%

CC(C)(C)C(=O)C1CC(C#N)=C2C=Cc3c(ccc4ccccc34)N21 (stereo not given)
inactive: [1] 94.3% | [2] 75% | [3] 71.2% | [4] 121% | [5] 79.3% | [6] 75% | [7] 92.9% | [8] 96.3% | [9] 30.6% | [10] 81.9%

Cc1ccccc1Nc1nnc(-c2c[nH]c3ccccc23)o1
inactive: [1] 15.5% | [3] 18.9% | [4] 33.4% | [5] 79.9% | [6] 17.6% | [7] 20.8%
active: [2] 7.25% | [8] 7.3% | [9] -2.08% | [10] -20.2%

OC1CCC(Cn2c(C(F)(F)F)cc3c(Cl)ncnc32)CC1 (stereo not given)
active: [1] -58.9% | [3] -4.04% | [5] -19.9% | [7] -85.7% | [8] -25.1% | [9] -35.7%
inactive: [2] 84.9% | [4] 94.6% | [6] 57.7% | [10] 51.8%

O=C(NC(=S)N1CCN(c2ncnc3c2cnn3-c2ccccc2)CC1)c1ccc(F)cc1
inactive: [2] 76.3% | [3] 67.8% | [4] 92.8% | [5] 45.8% | [6] 69.1% | [7] 79.4% | [8] 113% | [9] 70.5% | [10] 71.8%
active: [1] 8.59%

COc1cc(/C=N/NC(=O)c2ccc(OCc3nc4ccc(C)cc4[nH]3)cc2)cc(OC)c1OC
inactive: [4] 88% | [5] 71.9% | [6] 106% | [7] 50.5% | [8] 29.5% | [9] 63.1% | [10] 91.6%
active: [1] 0.64% | [2] 7.31% | [3] -30.8%

O=C(N/N=C/c1ccc(-c2cccc([N+](=O)[O-])c2)s1)c1[nH]c2ccc(Br)cc2c1-c1ccccc1
inactive: [1] 69.9% | [2] 89.2% | [3] 95.9% | [4] 106% | [5] 82.1% | [6] 93.4% | [7] 102% | [8] 62.1% | [9] 82.4% | [10] 105%

COc1ccccc1/C=C/c1cccc(NC(=S)NCCCCN(C)C)c1
active: [1] -30.5% | [2] -6.58% | [3] -58.5% | [4] -92.3% | [5] -79.7% | [6] -72.9% | [7] -82.4% | [8] -48.8% | [9] -24.2% | [10] -62.6%

C=CCSc1nnc(-c2c(C)nc3sccn23)o1
inactive: [1] 101% | [2] 86% | [3] 98.6% | [4] 85.8% | [5] 102% | [6] 98.6% | [7] 95.5% | [8] 131% | [9] 77.1% | [10] 82.7%

O=C(N/N=C/c1occc1Br)c1[nH]c2ccc(Br)cc2c1-c1ccccc1
active: [1] -9.6% | [2] -4.48% | [3] -51.7% | [4] -99.8% | [5] -87% | [6] -85.3% | [7] -92.8% | [8] -73.7% | [9] -28.4% | [10] -53.5%

ClC(Cn1ncc2c(Nc3cccc(Br)c3)nc(SCCN3CCOCC3)nc21)c1ccc(Br)cc1 (stereo not given)
inactive: [3] 10.2% | [4] 18.1% | [5] 34.6% | [6] 19.4% | [7] 28.3% | [8] 33.2%
active: [1] -26.7% | [2] 1.13% | [9] -19.9% | [10] 0.769%

NCCCCn1c(SCCc2c[nH]c3ccccc23)nnc1-c1ccc2ccccc2n1
active: [1] -19.7% | [2] -50.3% | [3] -9.11% | [5] -11.1% | [7] 3.95% | [9] -25.4%
inactive: [4] 26% | [6] 22.3% | [8] 10.4% | [10] 62.3%

Cn1cc(-c2cc(N)n3nc(-c4c[nH]c5ccccc45)cc3n2)c2cc(F)ccc21
inactive: [1] 13.1% | [4] 34.4% | [5] 35.3% | [6] 97.9% | [7] 21.2% | [8] 15.8% | [9] 79.5% | [10] 19.1%
active: [2] 0.774% | [3] -43.2%

Cc1nc2sccn2c1-c1nnc(SCC(C)C)o1
inactive: [1] 44.8% | [2] 57.9% | [3] 93.2% | [4] 90.5% | [5] 86% | [6] 102% | [7] 89.4% | [8] 104% | [9] 88.7% | [10] 79%

N#CC1=C(c2ccco2)Nc2c(c(-c3ccccc3)nn2-c2ccccc2)C12C(=O)Nc1ccc(Cl)cc12 (stereo not given)
active: [1] -2.37% | [3] -29.1% | [5] 9.94% | [8] -27.2% | [9] -22.9% | [10] -3.42%
inactive: [2] 49.8% | [4] 53.5% | [6] 55.3% | [7] 39.2%

FC(F)(F)c1cc2c(Cl)ncnc2n1CCN1CCCCC1
active: [1] -50.9% | [7] -84.8% | [8] -21.7%
inactive: [2] 102% | [3] 14.8% | [4] 95% | [5] 13.5% | [6] 97.2% | [9] 56.3% | [10] 79%
